Bioassay records deposited in PubChem by National Center for Advancing Translational Sciences (NCATS).
This is a sample that favours compounds with a hit; in the whole collection about 2.4% have one here.
FEN1 inh: inhibitors of human flap endonuclease 1. Recombinant FEN1 flap cleavage, fluorescence, 15 min. Potency, µM (titrated, usually from 114 µM), for the others: at the highest dose activity change, negative = inhibition, actives largely listed as inhibitors. P39748. AID 588795. 390,000 compounds, 0.35% hits; further: on the % scale 0 is the no-effect control and ±100 the full control effect; nearly all actives have a fitted effect of over 65% in size
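Read-out was taken twice, immediately and after 15 min, following addition of 50 nM substrate to 10 nM FEN1 that had sat with test compound for 15 min at room temperature. Curves came from a four-parameter Hill model.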
POLI inh: DNA polymerase iota (human) inhibition; 390,000 compounds, 1% hits; Potency, µM (doses to about 115 µM), inactives show at the highest dose activity, negative = inhibition, actives largely listed as inhibitors; Pol iota fluorescent replication assay, 10 min
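Fluorescent replication assay read twice, at 0 min and 10 min after adding 50 nM (final) substrate. Enzyme (10 nM) and compounds were first incubated 15 min at room temperature; enzyme-free buffer wells were negative controls.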
POLH inh: blocks human DNA polymerase eta activity | Q9Y253 | AID 588591 | 390,000 compounds, 1.2% hits | Potency, µM (top dose mostly 114 µM), for the others: at the highest dose activity change, negative = inhibition, most hits filed as inhibitors | recombinant Pol eta, fluorescent DNA replication assay; further: on the % scale 0 is the no-effect control and ±100 the full control effect
Target sequence (Q9Y253 whole entry, looked up): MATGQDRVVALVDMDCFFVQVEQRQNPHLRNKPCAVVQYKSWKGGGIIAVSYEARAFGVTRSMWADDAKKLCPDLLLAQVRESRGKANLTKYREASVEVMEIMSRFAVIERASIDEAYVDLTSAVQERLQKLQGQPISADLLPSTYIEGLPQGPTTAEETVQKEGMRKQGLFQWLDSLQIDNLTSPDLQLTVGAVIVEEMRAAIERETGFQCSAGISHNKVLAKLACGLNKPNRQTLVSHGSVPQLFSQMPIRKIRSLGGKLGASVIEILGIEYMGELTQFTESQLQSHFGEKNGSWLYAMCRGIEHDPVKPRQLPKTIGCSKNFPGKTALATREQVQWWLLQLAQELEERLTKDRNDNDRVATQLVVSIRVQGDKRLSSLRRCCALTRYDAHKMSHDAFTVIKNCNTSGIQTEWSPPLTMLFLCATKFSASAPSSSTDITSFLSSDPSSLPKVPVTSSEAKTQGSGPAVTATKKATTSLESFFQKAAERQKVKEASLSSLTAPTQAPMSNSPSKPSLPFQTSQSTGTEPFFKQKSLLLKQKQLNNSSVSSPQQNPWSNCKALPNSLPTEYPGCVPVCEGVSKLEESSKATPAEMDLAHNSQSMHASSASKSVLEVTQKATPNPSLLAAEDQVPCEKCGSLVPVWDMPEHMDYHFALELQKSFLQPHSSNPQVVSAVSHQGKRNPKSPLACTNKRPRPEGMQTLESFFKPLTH
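Pol eta (10 nM) was preincubated with compounds for 15 min at room temperature, after which fluorescent replication substrate (50 nM final) was added to start the reaction. Fluorescence was read kinetically at 0 and 10 min.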
WRN inhibitor: WRN helicase (human) inhibition | AID 651768 | Potency, µM (highest dose often 114 µM), without a hit: top-dose activity change, negative = inhibition, hits mostly inhibitors | 360,000 compounds, 0.46% hits | WRN helicase unwinding, fluorescent forked duplex, kinetic | Q14191; further: on the % scale 0 is the no-effect control and ±100 the full control effect; nearly all actives have a fitted effect of over 55% in size
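WRN at 20 nM final preincubated with compound 15 min at room temperature; reaction started with 100 nM fluorophore/quencher forked duplex oligonucleotide and 2 mM ATP final. Unwinding followed kinetically by red fluorescence (ex 525, em 598 nm).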
POLB inh: inhibitors of human DNA polymerase beta; P06746; Pol beta primer extension/strand displacement, fluorescence kinetic; Potency, µM (top dose mostly 114 µM), inactives show top-dose activity change, negative = inhibition, actives largely listed as inhibitors; 340,000 compounds, 1.3% hits; AID 485314; further: on the % scale 0 is the no-effect control and ±100 the full control effect
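10 nM enzyme + cpd, 15 min RT; start with substrate 50 nM final; read 0 min and after 10 min RT. Corrected, normalized data; 4-parameter Hill curve fit.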
POLK inh: blocks human DNA polymerase kappa activity. Q9UBT6. purified Pol kappa, fluorescent DNA synthesis assay, 10 min. Potency, µM (highest dose often 107 µM), inactives show at the top dose activity, negative = inhibition, hits mostly inhibitors. 400,000 compounds, 0.53% hits; further: on the % scale 0 is the no-effect control and ±100 the full control effect
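First, compounds were pin-transferred onto 10 nM Pol kappa. After 15 min at room temperature, substrate was added to 50 nM final. Fluorescence was then measured kinetically at 0 and 10 min.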
* hit, by the source's call; ? = inconclusive; / = no result given; ! = a repeat was not active; [ ] = remark or other dose. The call rests on the fitted dose curve; in most records, active means well fitted curve in the direction sought with a large enough effect; inconclusive means small, poorly fitted or top-dose-only effect, or another doubt; inactive means no such curve, though single readings can be large; an effect the other way counts as inactive or inconclusive. Potency means the concentration at half of the fitted maximal effect.

SMILES	FEN1 inh	POLI inh	POLH inh	WRN inhibitor	POLB inh	POLK inh
COc1cccc(NC(=O)CSc2nc(C)c(Cc3ccccc3)c(=O)[nH]2)c1	-2%	20%	/	/	11%	-16%
O=c1c2c3nc4ccccc4nc3n(/N=C/c3ccco3)c2ncn1CCC1=CCCCC1	7%	22µM*	?	?	28µM*	?
O=C(CN(Cc1ccco1)C(=O)CNS(=O)(=O)c1ccc(Cl)cc1)NCc1ccco1	2%	-5%	-16%	-3%[57.1 µM]	44%	2%
C[n+]1c(/C=C/c2ccc(F)cc2)ccc2ccccc21	?	29%	/	/	/	-27%
O=c1[nH]c2ccc(Br)cc2o1	-8%	52%	-11%	1%	/	-9%
O=C(O)CSc1c2c(nc3cc(C(=O)Nc4cccc(C(F)(F)F)c4)ccc13)CCC2	-5%	?	40µM*	-14%[11.6 µM]	?	?
O=C1N/C(=C/c2cccn2-c2ccccc2)C(=O)N1Cc1ccccc1F	-1%	11%	-10%	?	-4%	-1%
CC(NC(=O)c1cnc2ccccc2n1)c1ccccc1 (configuration not stated)	-10%	90%	-1%	-17%	6%	-5%
CC1CCCN(CCCNC(=O)c2cc3c(Cl)nc4ccccc4c3s2)C1 (configuration not stated)	50µM*	-7%	-15%	49%	2%	14%
CC(=O)c1cc2ccccc2c2ccccc12	-15%	34%	/	/	/	-11%
O=C1N/C(=N\S(=O)(=O)Cc2ccccc2)S/C1=C/c1cccc([N+](=O)[O-])c1	-5%	?	50µM*	-4%[11.6 µM]	0%	-7%
COC(=O)CCC/C=C1/SCC(NC(=O)c2ccccc2)C1O (configuration not stated)	2%	?	?	-33%	-9%	?
Cc1cc(N)cc(C)c1-c1c(Br)cc(N)cc1Br	-14%	14%	-25%	-3%	/	-8%
C[n+]1c(/C=C/c2ccc(O)cc2)ccc2ccccc21	?	?	-26%	-22%	16µM*	-29%
CC(=O)c1cccc(NC(=O)c2cc3c(s2)-c2c(C)cccc2OC3)c1	12%	-11%	-4%	/	14%	-3%
O=C(OCc1nnc(-c2ccccc2)o1)c1ccc(S(=O)(=O)NCc2ccco2)cc1	-12%	?	22µM*	-23%	3.5µM*	?
COc1ccc(C2SCC(=O)N2c2ccccc2)cc1 (configuration not stated)	-13%	-4%	4%	-1%	2%	5%
O=C(OC1Cc2c(O)cc(O)cc2OC1c1cc(O)c(O)c(O)c1-c1c(C2Oc3cc(O)cc(O)c3CC2OC(=O)c2cc(O)c(O)c(O)c2)cc(O)c(O)c1O)c1cc(O)c(O)c(O)c1 (configuration not stated)	/	/	/	/	/	0.5µM*
CCC(C)C(=O)O[C@H]1C[C@@H](C)C=C2C=C[C@H](C)[C@H](CC[C@@H]3C[C@@H](O)CC(=O)O3)C21 (some centres not stated)	/	/	/	/	/	-8%[19.4 µM]
CCOC(=O)c1cnc(SCC(=O)Nc2cc(OC)ccc2OC)nc1N	4%	-1%	?	-3%	22µM*	-2%
CCN1CCN(Cc2ccc(NC(=O)c3ccc(C)c(/C=C/c4cnc(Nc5cc(N6CCNCC6)nc(C)n5)cn4)c3)cc2C(F)(F)F)CC1	13µM*	?	79µM*	20µM*!	11%	-34%
NC(=O)N/N=C/c1c(O)ccc2oc3c(c12)CCCC3	-31%	52%	-16%	-4%	3%	-2%
COc1cc2nc(N3CCCN(C)CC3)nc(NC3CCNCC3)c2cc1OC	25µM*	?	/	/	/	-15%
OCCSc1nc(-c2ccccc2)nc2ccc(F)cc12	-26%	79µM*	-16%	6%	?	?
O=C(NC1CCCC1)c1ccc2nc(-c3ccco3)c(-c3ccco3)nc2c1	?	?	3.5µM*	40µM*	50µM*	22µM*
SMILES	FEN1 inh	POLI inh	POLH inh	WRN inhibitor	POLB inh	POLK inh
COc1ccccc1CNC(=O)Cc1ccc(Br)cc1	1%	5%	-8%	-23%	5%	-7%
CCOC(=O)C1CCN(C(=O)CCc2nnc3ccc(NCc4ccco4)nn23)CC1	5%	?	45µM*	1%[11.6 µM]	3%	-31%
COc1ccc(/C=C(\C#N)C(=O)NCCc2ccccc2)cc1OCc1ccccc1	-7%	10%	-21%	-3%	-3%	2%
O=C(CNC(=O)c1ccccc1F)N/N=C/c1cc(Br)ccc1OC(=O)/C=C/c1ccco1	-20%	?	-6%	-24%	?	?
O=C(CCC(=O)N1CCN(c2ccccn2)CC1)c1ccc(Cl)s1	8%	?	14µM*	-19%	/	0%
CC1(C)N([O-])C2=C(CCCC2)[N+]1=O	-10%	?	22µM*	-34%	25µM*	?
Cc1nc2c(-c3ccccc3)c(C)[nH]n2c(=O)c1Cc1ccc(Br)cc1	12%	6%	-27%	/	-6%	-14%
Cc1ccc(NC(c2nnc(-c3ccccc3)o2)c2ccccc2F)c([N+](=O)[O-])c1 (configuration not stated)	-4%	-11%	-11%	/	-26%	-16%
Cc1ccc(C)c(N2N=C(C(=O)NCCN3C(=O)S/C(=C\c4cccnc4)C3=O)CCC2=O)c1	-4%	50µM*	?	-1%[11.6 µM]	/	-24%
Oc1c(Br)cc(Br)cc1CNc1cccc2cccnc12	?	?	-18%	-3%[11.6 µM]	45µM*	?
Cc1ccc(C)c(S(=O)(=O)c2nnn3c2nc(NC2CCCCC2)c2sccc23)c1	-22%	11%	-19%	/	?	-7%
COc1cccc(/C=N\NC(=O)c2ccc(Cn3cc(Br)c([N+](=O)[O-])n3)o2)c1O	-13%	-7%	-11%	-18%	40µM*	-12%
Cc1ccc(OCC(=O)Nc2ccccc2C(=O)OCc2cc(=O)n3nc(C4CC4)sc3n2)cc1	-3%	21%	-15%	/	-1%	-6%[60.1 µM]
CCC1=Nc2cc(C(=O)N3CCC(C)CC3)ccc2Sc2ccc(C)cc21	-15%	10%	-21%	/	-3%	-1%
Cc1cccc(N2C(=O)CSC23C(=O)N(CC(=O)NCCc2ccccc2)c2ccccc23)c1 (configuration not stated)	-11%	?	-15%	/	8%	-6%
Cc1cc(NC(=O)c2ccc3sc([C@@H]4O[C@H](CO)[C@H](O)[C@H](O)[C@H]4O)nc3c2)no1	/	/	/	16%[57.1 µM]	/	/
COc1ccc2cc(C(=O)N/N=C/c3cc(OC)c(OC)c(OC)c3)[nH]c2c1	?	?	?	-11%[11.6 µM]	10µM*	-53%
CC[n+]1c(/C=C/c2ccc(OC)c(OC)c2)ccc2ccccc21	-18%	-1%	-2%	-2%	?	-9%
